Source: PubChem (National Center for Advancing Translational Sciences (NCATS))
PI4K2A block = inhibitors of human PI4K2A | Q9BTU6 | purified PI4K2A, ADP-Glo luminescence, 1 h; stronger effect = lower value | activity change, negative = inhibition, % at 76.9 µM | actives 0.13% (n = 420,000) | AID 1346378; in the data active = activity change below about -50%; inconclusive = mostly about -30% to -49%;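 also: -100% = wells without enzyme as full effect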
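PI4K2A activity was measured by ADP-Glo luminescence: enzyme (4 ug/mL stock) and phosphatidylinositol (1.2 mM stock) in Tris pH 7.5/MgCl2/EGTA/Triton X-100 buffer were reacted with ATP (300 microM stock) for one hour at ambient temperature.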
PI5P4K alpha inh = inhibitors of human PI5P4K alpha; P48426; PI5P4Kalpha enzyme, ADP-Glo luminescence, 60 min; stronger effect = lower value; max response, %; actives 1.2% (n = 330,000); AID 652105; active = max response of -50% or lower; inconclusive = between -30% and -50%; inactive = -30% or higher; also: value at the top dose of about 77 µM; % is scaled to controls: 0 for no effect and ±100 for the full control effect
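Single end-point luminescence (ADP-Glo) quantified ADP from PI5P4Kalpha turnover; ATP 5 microM final, 1 h at RT, 0.1% CHAPS and 0.28 mM EGTA in HEPES pH 7.4.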
DRD3 agonist = activates the human D3 dopamine receptor; P35462; D3R DiscoveRx beta-arrestin cells, luminescence, 90 min; max activation, %; actives 0.58% (n = 410,000); in the data active = max activation above about 30%; also: 0% is about no effect
Target sequence (P35462 whole entry, looked up): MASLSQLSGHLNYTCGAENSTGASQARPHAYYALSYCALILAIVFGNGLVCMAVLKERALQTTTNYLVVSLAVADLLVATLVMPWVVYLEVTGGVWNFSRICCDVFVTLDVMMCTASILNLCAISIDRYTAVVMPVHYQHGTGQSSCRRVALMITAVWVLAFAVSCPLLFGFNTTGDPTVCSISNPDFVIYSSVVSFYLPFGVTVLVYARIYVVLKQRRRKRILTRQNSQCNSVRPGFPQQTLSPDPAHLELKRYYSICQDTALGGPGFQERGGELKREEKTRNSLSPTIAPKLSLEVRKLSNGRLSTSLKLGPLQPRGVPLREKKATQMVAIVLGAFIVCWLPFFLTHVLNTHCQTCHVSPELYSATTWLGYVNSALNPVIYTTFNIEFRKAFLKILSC
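Cells at 1500/well, incubated overnight, then treated with pinned compounds (dopamine as control) for 90 min at 37 degrees C. DiscoveRx reagent added for 30 - 60 minutes at room temperature; luminescence read.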
D3 antag = antagonists of human D3 dopamine receptor; D3R cells, DiscoveRx beta-arrestin luminescence, antagonist mode; stronger effect = lower value; P35462; max response, negative = inhibition, %; AID 652054; actives 2.5% (n = 360,000); in the data active = max response below about -50%; inconclusive = no clear call, values can overlap the other calls; also: % is scaled to controls: 0 for no effect and ±100 for the full control effect
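Cells plated overnight at 1500 cells/well, then exposed to library compounds with dopamine controls for 90 minutes at 37 degrees C. DiscoveRx reagent added for 30–60 minutes at room temperature; luminescence read, quantitative HTS format.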
LDHA block = inhibitors of human lactate dehydrogenase A | P00338 | purified LDHA, NADH/diaphorase-resazurin fluorescence; stronger effect = lower value | actives 0.15% (n = 480,000) | AID 1347041 | activity change, % (values are at about 110 or 230 µM); in the data active = activity change below about -30%; inconclusive = mostly about -25% to -30%;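 also: plate controls were DMSO wells for no effect and wells without enzyme for full effect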
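Resorufin fluorescence (ex540/em590), read at 0 and 20 min after diaphorase/resazurin addition, reports the NADH left after a 5 min room-temperature reaction of 2 nM human LDH5 with 0.06 mM NADH and 0.2 mM pyruvate.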
Starred values were filed as active, the others as inactive; ! = not active in a repeat. A selection: hits, their analogues and other compounds. The true share with any hit is near 3.3%.

How did O=[N+]([O-])c1ccc(NC(c2ccccc2)c2ccccc2)cc1 do in these assays?
LDHA block: -2

How did Cc1nnc(NC(=O)CCC(=O)N2CCN(CCOc3cccc4ccccc34)CC2)s1 do in these assays?
PI4K2A block: 2; PI5P4K alpha inh: -1; DRD3 agonist: 17; D3 antag: inconclusive; LDHA block: 1

Results for COc1cccc(-n2sc3c(c2=S)-c2cc(OC)ccc2NC3(C)C)c1 ?
PI4K2A block: -7; PI5P4K alpha inh: 20; DRD3 agonist: -6; D3 antag: -69*; LDHA block: 1

What do the screens show for `COc1ccc(S(=O)Cc2ccc(C(=O)N3CCN(c4cccc(C)c4C)CC3)o2)cc1` (stereo not given)?
PI4K2A block: -5; PI5P4K alpha inh: -1; DRD3 agonist: 45*!; D3 antag: 89; LDHA block: -1

How did CCCCNC(=O)O[C@@H]1C[C@H]2CCCC(=O)N3CC[C@@H](C1)[C@@H]23 do in these assays?
PI4K2A block: 1; PI5P4K alpha inh: 2; DRD3 agonist: 33*; D3 antag: -4; LDHA block: -4

How did O=C(Nc1ccc2nc(-c3ccc4nc[nH]c4c3)[nH]c2c1)c1cccs1 do in these assays?
PI4K2A block: 2; PI5P4K alpha inh: inconclusive; DRD3 agonist: -5; D3 antag: -69*; LDHA block: -16

Results for CC(C)(C)c1nc2cc(NC(=O)Cc3ccccc3[N+](=O)[O-])ccc2o1 ?
LDHA block: 0

How did N#Cc1ccccc1COC(=O)c1ccsc1 do in these assays?
LDHA block: 8

What do the screens show for `CC(NS(=O)(=O)c1ccc(Cl)c(Cl)c1)C(=O)Nc1cccnc1` (stereo not given)?
PI4K2A block: 1; PI5P4K alpha inh: 0; DRD3 agonist: -5; D3 antag: -57*; LDHA block: -9

What do the screens show for `C/C=C/c1ccc(OCCCCOc2c(OC)cccc2OC)c(OC)c1`?
PI4K2A block: 0; PI5P4K alpha inh: 23; DRD3 agonist: -7; D3 antag: 12; LDHA block: -1

How did CN(C)CC/C=C1/c2ccc(F)cc2Sc2ccc(Cl)cc21 do in these assays?
PI4K2A block: 1; PI5P4K alpha inh: 17; DRD3 agonist: -10; D3 antag: -84*; LDHA block: -2

Results for Cc1nc(Nc2ccc3c(c2)OCO3)c2oc3ccccc3c2n1 ?
PI4K2A block: -10; PI5P4K alpha inh: -5; DRD3 agonist: -3; D3 antag: -54*; LDHA block: -5

Results for Cc1ccc(-n2c(O)c(C=Nc3ccccc3-c3n[nH]c(=S)[nH]c3=O)c3ccccc3c2=O)cc1C ?
PI4K2A block: 5; PI5P4K alpha inh: -81*; DRD3 agonist: 4; D3 antag: -7; LDHA block: -4

What do the screens show for `Cc1ccc(OCC(O)CN2CCN(CC(O)COc3ccc(C)cc3)CC2)cc1` (stereo not given)?
PI4K2A block: -6; PI5P4K alpha inh: 0; DRD3 agonist: -11; D3 antag: inconclusive; LDHA block: -2

Results for COc1cc(OC)c(C2SCCN2S(=O)(=O)c2ccc3ccccc3c2)cc1OC (stereo not given) ?
LDHA block: -1

What do the screens show for `Cc1c(OCc2ccc(C(C)(C)C)cc2)ccc2c(-c3ccccc3)cc(=O)oc12`?
LDHA block: 4

How did O=C(NC(c1ccccc1)c1ccccc1)C(Sc1ccccc1)c1ccccc1 (stereo not given) do in these assays?
LDHA block: 2

How did CN1C(=O)/C(=C/c2cc(C(C)(C)C)c(O)c(C(C)(C)C)c2)NC1=S do in these assays?
PI4K2A block: 5; PI5P4K alpha inh: 3; DRD3 agonist: 4; D3 antag: -58*; LDHA block: 1

Results for CCOC(=O)C1=C(C)Nc2nc(=S)[nH]n2C1c1ccc(Cl)cc1 (stereo not given) ?
PI4K2A block: -1; PI5P4K alpha inh: -60*; DRD3 agonist: -16; D3 antag: -5; LDHA block: -5

What do the screens show for `CCOc1cc(/C=C2/NC(=O)NC2=O)cc(Cl)c1O`?
LDHA block: 4

What do the screens show for `CCc1ccc(C2C(C(=O)OC)C(=O)CC(C)(O)C2C(=O)OC)cc1` (stereo not given)?
LDHA block: 6

How did O=C(CCCCn1cnc2c(=S)nc[nH]c21)Nc1ccc(C(=O)O)c(O)c1 do in these assays?
PI4K2A block: -10; PI5P4K alpha inh: -68*; DRD3 agonist: -2; D3 antag: -18; LDHA block: -3

Results for Cc1[nH][nH]c(=O)c1C(c1ccc(-c2ccc(Cl)c(C(=O)O)c2)o1)c1c(C)[nH][nH]c1=O ?
PI4K2A block: -59*; PI5P4K alpha inh: -22; DRD3 agonist: 11; D3 antag: -19; LDHA block: 34

How did COc1cc(NC(=O)C2CC(=O)NC3=C2C(=O)CCC3)c(OC)cc1Cl (stereo not given) do in these assays?
PI4K2A block: 2; DRD3 agonist: 39*; D3 antag: -16; LDHA block: -2

What do the screens show for `CN1CCN(c2oc(-c3ccccc3)nc2S(=O)(=O)c2ccc(Br)cc2)CC1`?
PI4K2A block: 1; PI5P4K alpha inh: 16; DRD3 agonist: -36; D3 antag: -67*; LDHA block: 0

How did CN1CCc2nc(SCc3ccc(Cl)cc3)c(C#N)c(-c3cccs3)c2C1 do in these assays?
PI4K2A block: 3; DRD3 agonist: -38; D3 antag: -60*; LDHA block: 6

How did COc1ccc(N=c2ssnc2Cl)cc1 do in these assays?
PI4K2A block: 12; PI5P4K alpha inh: -83*; DRD3 agonist: -6; D3 antag: -55*; LDHA block: -2

How did CCCOc1ccc(NC(=O)c2ccccc2)c2cccnc12 do in these assays?
LDHA block: 1

Results for CN(CC(=O)Nc1ccc(Cl)cc1)C(=O)c1cccc(S(=O)(=O)N2CCN(Cc3ccccc3)CC2)c1 ?
PI4K2A block: -9; PI5P4K alpha inh: 53; DRD3 agonist: 2; D3 antag: -5; LDHA block: -2

What do the screens show for `O=C(NC1CC2CCCC(C1)N2Cc1ccc(F)cc1)c1ccc(F)cc1` (stereo not given)?
PI4K2A block: -5; PI5P4K alpha inh: 0; DRD3 agonist: -22; D3 antag: -108*; LDHA block: 2

How did Cc1c(CC(=O)O)c(=O)oc2c(C)c(OCc3cccc(Cl)c3)ccc12 do in these assays?
LDHA block: 10

Results for CCOC(=O)C1CCN(C(=O)CN(Cc2ccc(Cl)cc2)S(C)(=O)=O)CC1 ?
PI4K2A block: -5; PI5P4K alpha inh: 6; DRD3 agonist: -8; D3 antag: -56*; LDHA block: -1
